We go through 38 compounds from PubChem BioAssay (Tox21).

Results filed as inconclusive are left out. Unmarked numbers belong to inactive results. The source made the active and inactive calls. Unless noted, the call rests on the fitted dose curve. Where a SMILES comes first, the peptide text is derived from it. [ ]: non-standard residue; d: D form. pGlu = O=C1CC[C@@H](C(=O)O)N1
On the % scale 0 is the no-effect control and ±100 the full control effect.

Chain of Thyrotropin receptor (Homo sapiens) (P16473 whole entry, looked up): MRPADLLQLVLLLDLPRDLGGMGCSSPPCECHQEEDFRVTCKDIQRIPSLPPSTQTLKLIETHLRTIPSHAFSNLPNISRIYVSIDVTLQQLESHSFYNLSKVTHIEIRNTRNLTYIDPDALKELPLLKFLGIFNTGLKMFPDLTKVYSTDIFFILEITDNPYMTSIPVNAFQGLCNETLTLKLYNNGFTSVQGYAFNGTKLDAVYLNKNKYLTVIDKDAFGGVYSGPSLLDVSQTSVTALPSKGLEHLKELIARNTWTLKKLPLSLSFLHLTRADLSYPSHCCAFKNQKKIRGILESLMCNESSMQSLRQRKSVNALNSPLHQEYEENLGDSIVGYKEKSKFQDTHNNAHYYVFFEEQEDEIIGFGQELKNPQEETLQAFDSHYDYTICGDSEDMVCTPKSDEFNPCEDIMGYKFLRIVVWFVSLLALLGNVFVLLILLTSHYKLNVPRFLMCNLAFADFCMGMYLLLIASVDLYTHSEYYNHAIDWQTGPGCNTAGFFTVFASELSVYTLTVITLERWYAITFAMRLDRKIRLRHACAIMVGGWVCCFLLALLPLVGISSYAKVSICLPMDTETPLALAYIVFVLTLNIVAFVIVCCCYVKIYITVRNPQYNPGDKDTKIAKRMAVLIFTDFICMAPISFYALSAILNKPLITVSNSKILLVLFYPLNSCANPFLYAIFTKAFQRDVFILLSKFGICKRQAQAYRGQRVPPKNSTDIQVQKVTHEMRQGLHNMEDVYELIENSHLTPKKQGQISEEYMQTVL

System in one experiment: not listed separately
In words: qHTS assay to identify small molecule agonists of the estrogen related receptor signaling pathway with the pleiotropic PPARgamma coactivator (PGC) from Tox21 10K library (AID 1224842; active means well fitted activation curve with a large enough effect in the repeat runs; further: nearly all actives have a fitted effect of over 15% in size). Particulars: PGC/ERR reporter cell line, luciferase ONE-Glo, 18 h; series mostly up to 92.4 µM; activation: at the top concentration. The method, boiled down:
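PGC/ERR reporter cells (NTP line) were seeded 2,000 per well, rested 6 h at 37 C/5% CO2, then pin-dosed with compounds in DMSO for 18 h at 37 C; luciferase read by One-Glo luminescence after 30 min at room temperature.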
(qHTS replaces the single test concentration by a dilution series.)
With `Clc1cc(Cl)c(Cl)nc1Cl`, the “activation” value is 3.49%.
As for `C[C@@H]1CCC[C@H](C)N1`, the “activation” value is 4.19% [at 42.5 µM].
With `CCOC(=O)OC(C)OC1=C(C(=O)Nc2ccccn2)N(C)S(=O)(=O)c2ccccc21` (centres undefined), the “activation” value is 0.583% [at 42.5 µM].
Still for that read-out and setting: the figure for `O=C(O)CC(C(=O)O)S(=O)(=O)O` (centres undefined) is 3.57%; for `CC(=O)c1ccccc1[N+](=O)[O-]` it is -0.292%; for `Cc1cccc(C)c1NC(=O)CC12CCCN1CCC2` it is -0.971% [at 42.5 µM].
As to `OCCCCCO`, the “activation” value is 0.547%.
The same measure, in the same setting: the figure for `CC(COc1ccccc1)NN` (centres undefined) is 0.379% [at 42.5 µM]; for `NS(=O)(=O)Cc1noc2ccccc12` it is -0.287% [at 42.5 µM].
For `Cc1cc(C)c(N=Nc2c(O)c(S(=O)(=O)O)cc3cc(S(=O)(=O)O)ccc23)cc1C`, the activation is -8.18% [at 8.39 µM].
On the same count and under the same terms, in the case of `Nc1c2c(nc3c1CCC3)CCCC2` it was 0.862% [at 42.5 µM]; in that of `O=S(=O)(O)c1cccc2c(S(=O)(=O)O)cccc12`, 5.85%.
Still for that read-out and setting: in the case of `CCCCCCCCN1CCCC1=O` it was 3.39%.
Same read-out and setting: in the case of `O=S(=O)(O)c1cccc(S(=O)(=O)O)c1` it was 0.155%; in that of `CCCO[Si](OCCC)(OCCC)OCCC`, -0.0298%.
For `CC[C@H]1OC(=O)[C@H](C)[C@@H](O[C@H]2C[C@@](C)(OC)[C@@H](O)[C@H](C)O2)[C@H](C)[C@@H](O[C@@H]2O[C@H](C)C[C@H](N(C)C)[C@H]2O)[C@](C)(OC)C[C@@H](C)C(=O)[C@H](C)[C@@H](O)[C@]1(C)O`, the “activation” value is -2.74%.
Same read-out and setting: the figure for `C=CCCCCCCCCC(=O)OCC` is 0.412%; for `CO[Si](C)(OC)c1ccccc1` it is -0.855%; for `C=CCCC(=O)O` it is -0.308%.
For `O=Cc1cccc(Br)c1`, the “activation” value was 3.23%.
On the same count and under the same terms, the figure for `C[N+]1(CC2COC(c3ccccc3)(c3ccccc3)O2)CCCCC1` (centres undefined) is 0.389% [at 19 µM].
The same measure, in the same setting: in the case of `Clc1cc(Cl)cc(Cl)c1` it was -0.582%; in that of `CCOC(=O)COC(=O)c1ccccc1C(=O)OCC`, 0.736%.
Same read-out and setting: in the case of `CC1=NN(c2cccc(S(=O)(=O)O)c2)C(=O)C1` it was -5.27%; in that of `Cc1nc(C2CCCCC2)c(-c2ccc(S(N)(=O)=O)c(F)c2)o1`, 5.2% [at 42.5 µM].
With `CCCCCCC1CCC(=O)O1` (centres undefined), the “activation” value is 3.26%.
As for `C=COCC1CCC(COC=C)CC1` (centres undefined), the “activation” value is 5.09%.
Regarding `CC1(C)OC[C@@H](COC(=O)CCc2ccc(OC[C@@H](O)CNCCNC(=O)N3CCOCC3)cc2)O1`, the “activation” value was 0.0857% [at 42.5 µM].
Same read-out and setting: the figure for `CC(=O)Oc1cccc(C)c1` is 2.63% [at 42.5 µM].
As to `CCC(C(=O)NC(=O)NC(C)=O)c1ccccc1` (centres undefined), the “activation” value is -0.737% [at 42.5 µM].
The same measure, in the same setting: in the case of `CCCCOCCOC(=O)CCCCCCCCC(=O)OCCOCCCC` it was 1.67%; in that of `CCNC(=O)[C@@H]1CCCN1C(=O)[C@H](CCCN=C(N)N)NC(=O)[C@H](CC(C)C)NC(=O)CNC(=O)[C@H](Cc1ccc(O)cc1)NC(=O)[C@H](CO)NC(=O)[C@H](Cc1c[nH]c2ccccc12)NC(=O)[C@H](Cc1cnc[nH]1)NC(=O)[C@@H]1CCC(=O)N1` ([pGlu]HWSYGLRP-NHEt), -5.8% [at 42.5 µM].

For another experiment, the target named is Thyrotropin receptor (Homo sapiens) (UniProt P16473). In words: qHTS assay to identify small molecule agonists of the thyroid stimulating hormone receptor (TSHR) signaling pathway (AID 1224843). Further: nearly all actives have a fitted effect of over 45% in size. Further: potency means the concentration at half of the fitted maximal effect. The following applies: TSHR-HEK293 cells, cAMP HTRF, agonist mode, 30 min; series mostly up to 92.4 µM; activation: at the top concentration. The method, boiled down:
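TSHR-expressing HEK293 cells (800 per well) were exposed to compounds for 30 min at room temperature. cAMP was then detected by HTRF competition with cAMP-d2 and anti-cAMP cryptate, read after 1 h at room temperature. Fifteen concentrations, triplicate.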
Turning to `Clc1cc(Cl)c(Cl)nc1Cl`, the “activation” value was 0.547%.
Still for that read-out and setting: the figure for `C[C@@H]1CCC[C@H](C)N1` is 5.3% [at 42.5 µM]; for `O=C(O)CC(C(=O)O)S(=O)(=O)O` (centres undefined) it is 9.57%.
Same read-out and setting: the figure for `[O-][n+]1cccc(CO)c1` is 2.22% [at 42.5 µM].
Still for that read-out and setting: the figure for `CC(=O)c1ccccc1[N+](=O)[O-]` is 1.63%; for `Cc1cccc(C)c1NC(=O)CC12CCCN1CCC2` it is 0.452% [at 42.5 µM]; for `CC(COc1ccccc1)NN` (centres undefined) it is 0.177% [at 42.5 µM].
In the case of `O=S(=O)(O)c1cccc2c(S(=O)(=O)O)cccc12`, the “activation” value is 3.77%.
For the compound `CNCC(O)c1ccc(O)c(O)c1` (centres undefined), the Potency was 2980 nM (active).
Turning to `O=S(=O)(O)c1cccc(S(=O)(=O)O)c1`, the “activation” value was -9.99%.
On the same count and under the same terms, in the case of `CCCO[Si](OCCC)(OCCC)OCCC` it was -11.8%; in that of `CO[Si](C)(OC)c1ccccc1`, 25.2%.
The same measure, in the same setting: in the case of `C=CCCC(=O)O` it was -9.89%; in that of `O=Cc1cccc(Br)c1`, 3.51%.
On the same count and under the same terms, the figure for `CN1C(C)(C)CC(O)CC1(C)C` is 0.0629%; for `CCOC(=O)COC(=O)c1ccccc1C(=O)OCC` it is -9.09%.
Turning to `CC1=NN(c2cccc(S(=O)(=O)O)c2)C(=O)C1`, the “activation” value is -2.33%.
Still for that read-out and setting: the figure for `CN1CCC(=C2c3ccccc3CCc3cccnc32)CC1` is 0.113% [at 42.5 µM].
Take `Cc1nc(C2CCCCC2)c(-c2ccc(S(N)(=O)=O)c(F)c2)o1`: the “activation” value is 5.28% [at 42.5 µM].
Turning to `Nc1ccn([C@@H]2O[C@H](CO)[C@@H](O)C2(F)F)c(=O)n1`, the “activation” value is 9.94% [at 42.5 µM].
Same read-out and setting: the figure for `CCCCCCC1CCC(=O)O1` (centres undefined) is -9.76%.
Same read-out and setting: the figure for `C=COCC1CCC(COC=C)CC1` (centres undefined) is -0.343%; for `CC(=O)Oc1cccc(C)c1` it is 0.162% [at 42.5 µM].
Same read-out and setting: in the case of `CCC(C(=O)NC(=O)NC(C)=O)c1ccccc1` (centres undefined) it was 3.67% [at 42.5 µM]; in that of `O=C(O)CCCC[P+](c1ccccc1)(c1ccccc1)c1ccccc1`, -9.91% [at 42.5 µM].
Take `CCCCOCCOC(=O)CCCCCCCCC(=O)OCCOCCCC`: the “activation” value was -19%.

System in a further experiment: not listed separately
In words: qHTS assay to identify small molecule agonists of the hypoxia (HIF-1) signaling pathway - cell viability counter screen (AID 1224844). Further: nearly all actives have a fitted effect of over 50% in size. The following applies: HRE-bla ME-180 viability, CellTiter-Glo luminescence, 17 h; series mostly up to 76.8 µM; activity change, negative = cytotoxicity: at the top concentration. The method, boiled down: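 ME-180 HRE-bla cells, 2,000/well, 0.5% dialyzed FBS; 5 hr settle, 17 hr compound at 37C/5% CO2; CCF4-AM reporter read first, then CellTiter-Glo luminescence after 30 min RT.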
`Clc1cc(Cl)c(Cl)nc1Cl`: the “activity change, negative = cytotoxicity” value is -5.24%.
For `CCOC(=O)OC(C)OC1=C(C(=O)Nc2ccccn2)N(C)S(=O)(=O)c2ccccc21` (centres undefined), the “activity change, negative = cytotoxicity” value was 5.02% [at 35.3 µM].
On the same count and under the same terms, in the case of `[O-][n+]1cccc(CO)c1` it was -0.961% [at 35.3 µM].
Still for that read-out and setting: the figure for `CC(=O)c1ccccc1[N+](=O)[O-]` is 5.78%.
The same measure, in the same setting: in the case of `Cc1cccc(C)c1NC(=O)CC12CCCN1CCC2` it was 11.1% [at 35.3 µM]; in that of `OCCCCCO`, 0.132%; in that of `CC(COc1ccccc1)NN` (centres undefined), -1.9% [at 35.3 µM].
`NS(=O)(=O)Cc1noc2ccccc12`: the “activity change, negative = cytotoxicity” value is 1.65% [at 35.3 µM].
On the same count and under the same terms, the figure for `Cc1cc(C)c(N=Nc2c(O)c(S(=O)(=O)O)cc3cc(S(=O)(=O)O)ccc23)cc1C` is -6.32% [at 6.97 µM]; for `Nc1c2c(nc3c1CCC3)CCCC2` it is 6.83% [at 35.3 µM]; for `CCCCCCCCN1CCCC1=O` it is 6.59%.
Still for that read-out and setting: the figure for `CNCC(O)c1ccc(O)c(O)c1` (centres undefined) is 17.1% [at 35.3 µM]; for `O=S(=O)(O)c1cccc(S(=O)(=O)O)c1` it is 10.2%; for `CCCO[Si](OCCC)(OCCC)OCCC` it is 11.4%.
The same measure, in the same setting: in the case of `CC[C@H]1OC(=O)[C@H](C)[C@@H](O[C@H]2C[C@@](C)(OC)[C@@H](O)[C@H](C)O2)[C@H](C)[C@@H](O[C@@H]2O[C@H](C)C[C@H](N(C)C)[C@H]2O)[C@](C)(OC)C[C@@H](C)C(=O)[C@H](C)[C@@H](O)[C@]1(C)O` it was -7.67%.
On to `CO[Si](C)(OC)c1ccccc1`, for which the “activity change, negative = cytotoxicity” value is 7.94%.
Same read-out and setting: in the case of `C=CCCC(=O)O` it was 1.61%.
With `O=Cc1cccc(Br)c1`, the “activity change, negative = cytotoxicity” value is 2.04%.
The same measure, in the same setting: in the case of `CN1C(C)(C)CC(O)CC1(C)C` it was 2.76%.
Take `C[N+]1(CC2COC(c3ccccc3)(c3ccccc3)O2)CCCCC1` (centres undefined): the activity change, negative = cytotoxicity is 0.991% [at 15.8 µM].
On the same count and under the same terms, the figure for `Clc1cc(Cl)cc(Cl)c1` is -28.7%.
Still for that read-out and setting: the figure for `CCOC(=O)COC(=O)c1ccccc1C(=O)OCC` is -0.0224%.
On the same count and under the same terms, in the case of `CN1CCC(=C2c3ccccc3CCc3cccnc32)CC1` it was 5.46% [at 35.3 µM].
Consider `Cc1nc(C2CCCCC2)c(-c2ccc(S(N)(=O)=O)c(F)c2)o1`, for which the “activity change, negative = cytotoxicity” value is -0.161% [at 35.3 µM].
On the same count and under the same terms, in the case of `Nc1ccn([C@@H]2O[C@H](CO)[C@@H](O)C2(F)F)c(=O)n1` it was -5.94% [at 35.3 µM].
The same measure, in the same setting: in the case of `C=COCC1CCC(COC=C)CC1` (centres undefined) it was -0.927%; in that of `CC1(C)OC[C@@H](COC(=O)CCc2ccc(OC[C@@H](O)CNCCNC(=O)N3CCOCC3)cc2)O1`, -5.64% [at 35.3 µM]; in that of `CC(=O)Oc1cccc(C)c1`, -4.84% [at 35.3 µM].
Still for that read-out and setting: in the case of `O=C(O)CCCC[P+](c1ccccc1)(c1ccccc1)c1ccccc1` it was -0.0719% [at 35.3 µM]; in that of `CCCCOCCOC(=O)CCCCCCCCC(=O)OCCOCCCC`, 2.71%.
Take `CCNC(=O)[C@@H]1CCCN1C(=O)[C@H](CCCN=C(N)N)NC(=O)[C@H](CC(C)C)NC(=O)CNC(=O)[C@H](Cc1ccc(O)cc1)NC(=O)[C@H](CO)NC(=O)[C@H](Cc1c[nH]c2ccccc12)NC(=O)[C@H](Cc1cnc[nH]1)NC(=O)[C@@H]1CCC(=O)N1` ([pGlu]HWSYGLRP-NHEt): the “activity change, negative = cytotoxicity” value was 4.86% [at 35.3 µM].
